# Test results: the supplement of paper PMC6555819
# Key:
# Test in all cases: PBM binding z-score (relative to random genomic background probes); higher = stronger binding; sequences stand for … in GC…GCGATTGACAGCGTAGAATGAAGG
# [1] = tested on: FXR:RXRa (NR concentration 270 nM, RXRa partner concentration 90 nM)
# Outline: (§1)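 The probes on custom Agilent 4×180K protein-binding microarrays were double-stranded, with 34-nt variable regions bearing direct-repeat seeds, single-nucleotide variants, half-site ablations and random human genomic background sequences. Incubation lasted 1 h with ligand-free nuclear receptor dimers in PBS pH 7.4, 2% milk, 0.02% Triton X-100, 1 mM DTT, 0.2 mg/mL BSA and 0.4 mg/ml salmon testes DNA. Antibodies against each partner (one per run) detected bound dimers, and fluorescence scans were regression-normalized. Binding z-scores take the random background probes as reference.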
# [2] = tested on: LXRa:RXRa (NR concentration 270 nM, RXRa partner concentration 90 nM)
# Outline: as §1
# [3] = tested on: LXRa homodimer (NR concentration 270 nM)
# Outline: as §1
# [4] = tested on: LXRb:RXRa (NR concentration 270 nM, RXRa partner concentration 90 nM)
# Outline: as §1
# [5] = tested on: LXRb homodimer (NR concentration 270 nM)
# Outline: as §1
# [6] = tested on: PPARa:RXRa (NR concentration 270 nM, RXRa partner concentration 90 nM)
# Outline: as §1
# [7] = tested on: PPARg:RXRa (NR concentration 180 nM, RXRa partner concentration 90 nM)
# Outline: as §1
# [8] = tested on: PPARg:RXRa 270nM:90nM, anti-RXR (NR concentration 270 nM, RXRa partner concentration 90 nM)
# Outline: as §1
# [9] = tested on: PPARg:RXRa 30nM:10nM, anti-RXR (NR concentration 30 nM, RXRa partner concentration 10 nM)
# Outline: as §1
# [10] = tested on: PPARg:RXRa 90nM:30nM, anti-RXR (NR concentration 90 nM, RXRa partner concentration 30 nM)
# Outline: as §1
# [11] = tested on: PPARg:RXRa DBDmut IVT, anti-RXR (DBD mutation: RXRa K156A/R161A, NR concentration 270 nM, RXRa partner concentration 90 nM)
# Outline: as §1
# [12] = tested on: PPARg:RXRa IVT, anti-PPARg (NR concentration 270 nM, RXRa partner concentration 90 nM)
# Outline: as §1
# [13] = tested on: PPARg DBDmut:RXRa IVT, anti-PPARg (DBD mutation: PPARg1 K132A/R137A, NR concentration 270 nM, RXRa partner concentration 90 nM)
# Outline: as §1
# [14] = tested on: PPARg DBDmut IVT, anti-PPARg (DBD mutation: PPARg1 K132A/R137A, NR concentration 270 nM)
# Outline: as §1
# [15] = tested on: PPARg homodimer (NR concentration 180 nM)
# Outline: as §1
# [16] = tested on: PXR:RXRa (NR concentration 270 nM, RXRa partner concentration 90 nM)
# Outline: as §1
# [17] = tested on: PXR homodimer (NR concentration 270 nM)
# Outline: as §1
# [18] = tested on: RARa:RXR (NR concentration 270 nM, RXRa partner concentration 90 nM)
# Outline: as §1
# [19] = tested on: RARa homodimer (NR concentration 270 nM)
# Outline: as §1
# [20] = tested on: RARb:RXRa (NR concentration 270 nM, RXRa partner concentration 90 nM)
# Outline: as §1
Sequence,PBM binding z-score [1],PBM binding z-score [2],PBM binding z-score [3],PBM binding z-score [4],PBM binding z-score [5],PBM binding z-score [6],PBM binding z-score [7],PBM binding z-score [8],PBM binding z-score [9],PBM binding z-score [10],PBM binding z-score [11],PBM binding z-score [12],PBM binding z-score [13],PBM binding z-score [14],PBM binding z-score [15],PBM binding z-score [16],PBM binding z-score [17],PBM binding z-score [18],PBM binding z-score [19],PBM binding z-score [20]
TCTTGTAGATCAACAGGTTAAGAAAGCTGGCCAA,0.41,0.634,-0.164,0.757,-0.124,1.33,0.000535,1.83,2.88,2.37,1.96,0.82,0.047,0.206,0.081,0.51,0.0471,0.981,-0.173,0.375
CTACCAAGGTGAACAAGGTGGTTGATTACTATTC,0.298,0.0424,-0.231,0.391,-0.589,1.21,0.492,0.416,-0.231,0.026,2.63,2.27,0.24,-0.57,0.187,0.111,0.0854,0.44,0.0119,1.43
CCGACTGGCGCATAAGGTTACCATAAGCCAGCCC,0.387,1.91,-0.184,0.848,-0.921,0.659,0.557,0.0532,-0.553,-0.235,-0.22,-0.617,-0.674,-0.756,0.0825,0.285,-0.103,0.776,0.248,0.721
AGAACGAGGGCAATGTGTTGATAGCACGGGTGGC,0.748,0.456,-0.316,0.0585,-0.324,1.47,1.55,1.19,0.0423,0.712,3.49,2.88,0.318,-0.0765,0.0511,0.325,0.276,0.248,-0.364,2.05
ATCTCTAGGTAACAAGTTCATTGAAAGAGAGGAC,1.22,1.89,1.5,1.8,1.27,2.75,2.82,3.03,1.55,2.63,3.39,3.28,1.38,1.78,1.57,3.71,5.1,2.06,1.52,1.89
ACAGACAGGTGATGAAGGTAAGTCAGGCTATCAT,-0.11,-0.19,-0.349,-0.143,-0.155,0.0808,0.554,-0.245,-0.266,-0.536,0.134,0.289,0.49,-0.485,-0.00799,-0.348,-0.234,-0.203,0.26,0.27
AGAATGAGGTTATTAAGATCATGGAATTGCGGTC,1.63,1.62,0.0389,1.29,-0.00587,2.75,1.91,2.37,0.464,1.49,3.59,3.1,0.789,1.06,0.459,1.53,1.15,1.53,0.293,1.36
TCTAGTTGGTCACTGAGGTCACACACGACGGGTA,4.03,3.64,2.55,3.59,0.98,4.32,3.24,3.98,3.27,3.68,2.68,4.25,2.09,2.11,4.13,4.97,2.81,5.06,2.05,4
ACATACGGGTCAACGAGGTTATAGCACGCGTATA,5.59,4.74,0.827,3.97,0.73,5.39,5.65,4.94,1.99,3.86,3.32,4.26,2.04,0.961,2.67,5.01,2.89,5.03,1.03,3.99
TCTTGTAGATCAATCAGGTTAAGAAAGCCTGAGT,0.77,0.362,0.00408,0.532,0.279,0.703,-0.495,1.31,2.82,2.3,1.98,0.808,1.29,0.885,-0.302,0.413,-0.0985,0.669,-0.252,0.281
CCGACCGGGGCATAAGGTTACCATAAGCCAGCCC,0.604,1.92,-0.254,0.72,-1.04,1.75,1.09,1.45,-0.188,0.731,0.165,0.416,-0.828,-1.51,0.811,0.533,-0.0926,1.79,-0.565,1.8
TCTCGGAGGACACGAAAGTCAGAGCTTTCCAGAG,0.434,-0.603,-0.708,-0.456,-1.24,0.0493,-0.000671,0.487,2.23,1.24,1.13,0.191,-0.706,-0.594,-0.882,-0.408,-0.694,-0.237,-0.903,1.28
CAAACTGGGTCAAGGTCAAAGTCGGTTTGTGCCA,6.14,4.7,2.42,4.41,0.882,5.96,9.55,7.65,6.43,7.63,8.04,8.43,4.25,1.48,4.04,5.26,2.48,5.2,1.14,4.95
TCATGTAGGTAAACAGGTGAAAGTCCGTAAGTTA,0.441,0.537,-0.185,0.487,-0.709,2.46,3.06,3.74,3.38,3.64,4.93,5.27,0.599,0.663,1.08,0.463,0.296,0.664,0.834,0.451
CGGCCAAGGTCAATGCTAGGTCAGTGAAAGCATT,6.95,5.47,1.75,4.08,0.00864,5.19,4.4,4.78,1.47,3.21,3.06,3.69,-0.404,-1.18,4.15,4.73,0.802,5.67,0.406,5.24
ATCTCTAGGTATGACTCAGTTCAGTGAAGAACGC,0.312,0.266,0.305,0.205,0.789,0.0186,0.264,0.0643,-0.0117,0.0715,0.262,0.638,0.456,1.61,0.371,0.877,1.49,0.389,0.624,0.243
TCTTTTAGTTGAAGGGCAACCGACGAGTCCGTTT,0.645,1.13,0.171,1,1.62,1.16,-0.118,2.13,3.65,2.71,2.2,0.777,2.36,1.84,0.00638,0.764,0.475,0.383,0.199,1.65
TCGAGTAGGGTAGTCGGGGCATTCAGCCAACATA,-0.261,-0.324,-0.232,0.0407,-0.844,0.109,-0.307,0.468,0.525,0.442,1.33,0.997,-1.17,-0.743,0.299,-0.12,-0.394,-0.233,-0.527,0.0213
AGAACGAGGGCAATGATTTGATAGCACGGGTGGC,0.321,0.43,-0.337,0.168,-0.65,1.41,1.57,0.787,0.29,0.557,3.4,2.89,0.782,0.14,0.437,0.447,0.328,0.36,0.605,1.95
CGTCCAAGGTCAGAGCGGTCAGTGAATGCCGAGT,4.97,4.15,1.27,2.69,-0.231,3.86,1.33,2.69,0.148,1.42,2.63,2.2,-0.349,0.202,2.18,3.25,2.78,3.14,0.595,4.58
CCAGACAGGTGAAAAGTAACTCAGTCTGGTACGC,-0.306,-0.0475,-0.078,0.0504,-0.286,1.01,1.08,2.27,0.369,1.43,1.47,0.789,-0.595,-0.539,0.332,-0.0943,-0.142,0.133,0.489,0.36
TCATACAGGTAAAGGTGAAAGTCGAACGATATGA,1.17,1.57,0.0169,1.44,0.312,3.08,2.39,3.81,4.26,4.38,2.37,2.45,1.8,0.696,0.957,1.03,0.178,1.82,1.18,2.19
TCTATTAGTTGATTAGGGCAATCGAAACAGCGGA,0.665,0.828,0.306,0.766,0.542,0.871,0.0917,2.06,3.7,2.93,2.23,1.29,0.785,0.869,1.1,0.568,0.192,0.781,1.56,0.778
CTCGAAAGGTCGGTTGAGTTGAGTATACGGATAA,2.22,1.48,0.18,1.5,-0.0298,2.27,0.295,0.792,0.314,0.857,0.55,0.513,0.723,0.673,1.04,3.89,0.374,1.81,0.0679,2.71
TCGAGTAGGCTAGTCGGGGCATTCAGCCAACATA,-0.433,-0.611,-0.763,-0.579,-1.53,-0.209,-0.351,0.0773,0.911,0.101,0.821,0.0917,-1.43,-1.24,-0.694,-0.462,-0.889,-0.446,-1.18,-0.223
AGAATGAGGCTATACGTAGATCAGGGAAGAAAGT,-0.393,-0.526,-0.213,-0.708,-0.243,0.0162,0.801,0.267,0.101,0.251,1.49,0.333,0.633,0.637,-0.215,-0.274,-0.0563,-0.0968,-0.0794,0.153
GCTGCTAGGTCAACTGACGGTCAGCTAAAGCTCG,4.79,3.96,1.36,2.5,0.152,3.92,2.88,3.37,0.824,2.14,5.14,4.49,0.437,-0.0795,4.42,2.08,-0.874,4.58,1.05,4.56
TGAATGAGGTTAAAGATCAGGCAACGTGGCGTCG,2.94,2.82,-0.471,1.4,0.134,4.85,5.51,6.49,5.01,6.3,2.24,3.79,0.599,0.0672,0.811,1.83,0.118,2.92,-0.39,2.02
